Here are results for three compounds from PubChem BioAssay (EPA / NIEHS).

Active and inactive are the calls of the source. How the source made its calls: active means hit-call score of the fitted dose curve at least 0.9, where 1 is the maximum; inactive means score below 0.9.

Holding throughout (conditions): mRNA level, 48 h; actives raise or lower the signal
Read-out in assay [1]: Insulin-like growth factor-binding protein 1 (IGFBP1), IGFBP1 (gene 3484)
Description: LTEA_HepaRG_IGFBP1: Life Technologies and Expression Analysis (LTEA) Assay for Insulin-like growth factor-binding protein 1 (IGFBP1) using HepaRG (AID 2283508). Put shortly:
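Read-out is qRT-PCR transcript level normalized to three housekeeping genes, fitted in both directions against 0.5% DMSO. Differentiated HepaRG cells received eight half-log concentrations (top 100 uM) in duplicate for 48 h in serum-free induction medium.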

Read-out in assay [2]: Interleukin 6 (IL6), IL6 (gene 3569)
Description: LTEA_HepaRG_IL6: Life Technologies and Expression Analysis (LTEA) Assay for Interleukin 6 (IL6) using HepaRG (AID 2283509). Put shortly: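 Changes in IL6 mRNA, up or down relative to 0.5% DMSO controls, were derived from concentration-response curves in human HepaRG cells treated for 48 h at up to 100 uM, with ACTB, GAPDH and POLR2A as normalizers.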

Read-out in assay [3]: Interleukin 6 Receptor (IL6R), IL6R (gene 3570)
Description: LTEA_HepaRG_IL6R: Life Technologies and Expression Analysis (LTEA) Assay for Interleukin 6 Receptor (IL6R) using HepaRG (AID 2283510). Put shortly: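 In this HepaRG screen, test chemicals act on cells for 48 h at up to 100 uM (eight half-log points, duplicate wells). IL6R expression is quantified by qRT-PCR after normalization to ACTB, GAPDH and POLR2A, with DMSO as baseline.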

Read-out in assay [4]: Potassium channel subfamily K member 1 (KCNK1), KCNK1 (gene 3775)
Description: LTEA_HepaRG_KCNK1: Life Technologies and Expression Analysis (LTEA) Assay for Potassium channel subfamily K member 1 (KCNK1) using HepaRG (AID 2283511). Put shortly: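 Human HepaRG cultures receive test chemicals for 48 h in 0.5% DMSO, top concentration 100 uM with half-log dilutions. Induction or suppression of KCNK1 mRNA relative to DMSO is derived by bidirectional fitting of qRT-PCR data.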

Read-out in assay [5]: Keratin 19 (KRT19), KRT19 (gene 3880)
Put plainly: LTEA_HepaRG_KRT19: Life Technologies and Expression Analysis (LTEA) Assay for Keratin 19 (KRT19) using HepaRG (AID 2283512). Put shortly:
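KRT19 transcript measured by TaqMan qRT-PCR, referenced to three housekeeping genes, after HepaRG cells received test chemicals for 48 h. Eight half-log concentrations, top 100 uM, 0.5% DMSO vehicle; increases and decreases both fitted.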

Read-out in assay [6]: JUN Transcription Factor, JUN (gene 3725)
Description: LTEA_HepaRG_JUN: Life Technologies and Expression Analysis (LTEA) Assay for JUN Transcription Factor using HepaRG (AID 2283513). Put shortly:
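Gene-expression endpoint: JUN mRNA (qRT-PCR, normalized to three reference genes) in HepaRG cultures treated 48 h with chemicals, duplicate wells, 100 uM maximum with half-log dilutions; bidirectional fitting relative to 0.5% DMSO.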

Read-out in assay [7]: Lipase C (LIPC), LIPC (gene 3990)
Description: LTEA_HepaRG_LIPC: Life Technologies and Expression Analysis (LTEA) Assay for Lipase C (LIPC) using HepaRG (AID 2283514). Put shortly:
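In this multiplexed gene-expression screen, human HepaRG cultures received test chemicals for 48 h across eight concentrations with 100 uM highest, in duplicate. Values reflect LIPC mRNA induction or suppression versus DMSO vehicle, from normalized qRT-PCR.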

Read-out in assay [8]: MicroRNA 122 (MIR122), gene 406906
Put plainly: LTEA_HepaRG_MIR122: Life Technologies and Expression Analysis (LTEA) Assay for MicroRNA 122 (MIR122) using HepaRG (AID 2283516). Further: the transcript read is the microRNA miR-122. Put shortly:
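Changes in transcript abundance, up or down relative to 0.5% DMSO vehicle, were scored after 48 h chemical treatment of HepaRG cells (maximum 100 uM). Quantification used TaqMan qRT-PCR normalized to housekeeping genes.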

Read-out in assay [9]: matrix metalloproteinase-10 (MMP10), MMP10 (gene 4319)
Put plainly: LTEA_HepaRG_MMP10: Life Technologies and Expression Analysis (LTEA) Assay for matrix metalloproteinase-10 (MMP10) using HepaRG (AID 2283517). Put shortly: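 In differentiated HepaRG cultures kept in 0.5% DMSO, test chemicals act for 48 h over an eight-point range with a top dose of 100 uM. Expression is then quantified by TaqMan RT-PCR against ACTB, GAPDH and POLR2A.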

Read-out in assay [10]: MYC, MYC (gene 4609)
Description: LTEA_HepaRG_MYC: Life Technologies and Expression Analysis (LTEA) Assay for MYC using HepaRG (AID 2283518). Put shortly: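 MYC transcript changes, up or down relative to 0.5% DMSO, from TaqMan qRT-PCR normalized to three housekeeping genes. Human HepaRG cultures received chemicals for 48 h at eight half-log concentrations up to 100 uM, in duplicate.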

Read-out in assay [11]: matrix metalloproteinase-3 (MMP3), MMP3 (gene 4314)
Description: LTEA_HepaRG_MMP3: Life Technologies and Expression Analysis (LTEA) Assay for matrix metalloproteinase-3 (MMP3) using HepaRG (AID 2283519). Put shortly: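 Human liver HepaRG cultures received chemicals (top concentration 100 uM, 0.5% DMSO) for 48 h in duplicate. MMP3 mRNA induction or loss was then assessed via TaqMan qRT-PCR with housekeeping-gene normalisation.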

Read-out in assay [12]: Paternally Expressed 10 (PEG10), PEG10 (gene 23089)
Put plainly: LTEA_HepaRG_PEG10: Life Technologies and Expression Analysis (LTEA) Assay for Paternally Expressed 10 (PEG10) using HepaRG (AID 2283520).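 On AC50: PEG10 transcript by qRT-PCR normalised to ACTB GAPDH and POLR2A.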 Put shortly:
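After 48 h exposure of differentiated HepaRG cells (0.5% DMSO vehicle, eight concentrations up to 100 uM, duplicates), PEG10 mRNA was measured by TaqMan qRT-PCR. Values were normalised to endogenous control genes and analysed bidirectionally against vehicle.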

Read-out in assay [13]: Protein phosphatase 2A (PPP2R4), PTPA (gene 5524)
Description: LTEA_HepaRG_PPP2R4: Life Technologies and Expression Analysis (LTEA) Assay for Protein phosphatase 2A (PPP2R4) using HepaRG (AID 2283522). Put shortly:
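Using HepaRG cultures maintained in 0.5% DMSO, chemicals are tested 48 h at up to 100 uM in duplicate. Induction or suppression of PPP2R4 mRNA, measured by qRT-PCR, is fitted bidirectionally against the vehicle baseline.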

Read-out in assay [14]: Phosphatase and tensin (PTEN), PTEN (gene 5728)
Put plainly: LTEA_HepaRG_PTEN: Life Technologies and Expression Analysis (LTEA) Assay for Phosphatase and tensin (PTEN) using HepaRG (AID 2283523). Put shortly:
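Expression of PTEN is quantified in the human liver line HepaRG following two days of dosing (top concentration 100 uM, half-log dilutions, 0.5% DMSO). Values derive from bidirectional curve fitting relative to DMSO controls.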

Read-out in assay [15]: solute carrier (SLC22A1), SLC22A1 (gene 6580)
Description: LTEA_HepaRG_SLC22A1: Life Technologies and Expression Analysis (LTEA) Assay for solute carrier (SLC22A1) using HepaRG (AID 2283524).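 On AC50: TaqMan qRT-PCR normalized to ACTB GAPDH and POLR2A housekeeping genes.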 Put shortly:
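Transcript induction or suppression of SLC22A1 in human HepaRG cultures is scored after 48 h chemical treatment, with DMSO (0.5%) as baseline for bidirectional fitting. Concentrations span eight half-log points topping at 100 uM.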

Read-out in assay [16]: Pyruvate Dehydrogenase Kinase 4 (PDK4), PDK4 (gene 5166)
Put plainly: LTEA_HepaRG_PDK4: Life Technologies and Expression Analysis (LTEA) Assay for Pyruvate Dehydrogenase Kinase 4 (PDK4) using HepaRG (AID 2283525). Put shortly:
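Eight-point, half-log concentration series (max 100 uM, 0.5% DMSO) applied to differentiated HepaRG cells for 48 h in duplicate. Endpoint: PDK4 mRNA induction or repression by qRT-PCR against DMSO baseline.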

Read-out in assay [17]: NAD(P)H dehydrogenase [quinone] 1 (NQO1), NQO1 (gene 1728)
Put plainly: LTEA_HepaRG_NQO1: Life Technologies and Expression Analysis (LTEA) Assay for NAD(P)H dehydrogenase [quinone] 1 (NQO1) using HepaRG (AID 2283526). Put shortly:
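In this assay, gene expression is read by qRT-PCR after 48 h exposure of HepaRG cells to eight concentrations (max 100 uM, half-log) in 0.5% DMSO. Each chemical runs in duplicate, and activity is scored relative to vehicle.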

Read-out in assay [18]: Nuclear factor erythroid 2-related factor 2 (Homo sapiens) (UniProt Q16236)
Description: LTEA_HepaRG_NFE2L2: Life Technologies and Expression Analysis (LTEA) Assay for Nuclear factor erythroid 2-related factor 2 (NFE2L2) Transcription Factor using HepaRG (AID 2283527).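 On outcome: TaqMan qRT-PCR transcript level normalised to ACTB GAPDH and POLR2A housekeeping genes.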 Put shortly:
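Human liver HepaRG line treated in duplicate for 48 h with an eight-point series topping at 100 uM. Gene expression of NFE2L2 by qRT-PCR, bidirectionally fitted against the vehicle control.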

Read-out in assay [19]: Lipoprotein lipase (LPL), LPL (gene 4023)
Put plainly: LTEA_HepaRG_LPL: Life Technologies and Expression Analysis (LTEA) Assay for Lipoprotein lipase (LPL) using HepaRG (AID 2283515). Put shortly: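 Concentration-response testing used half-log steps from 100 uM in 0.5% DMSO on human HepaRG cells, 48 h, duplicate wells. Phenobarbital 1 mM served as induction control; LPL mRNA was normalized to ACTB, GAPDH, POLR2A.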

Read-out in assay [20]: Nuclear factor NF-kappa-B p105 subunit (Homo sapiens) (UniProt P19838)
Description: LTEA_HepaRG_NFKB1: Life Technologies and Expression Analysis (LTEA) Assay for Nuclear Factor Kappa B Subunit 1 (NFKB1) using HepaRG (AID 2283521).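 Further: TaqMan qRT-PCR transcript normalised to ACTB GAPDH and POLR2A housekeeping genes.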 Put shortly:
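Differentiated human HepaRG cells in serum-free induction medium with 0.5% DMSO were exposed for 48 h to eight half-log concentrations, top 100 uM, in duplicate. NFKB1 mRNA measured by Fluidigm TaqMan qRT-PCR, normalised to ACTB, GAPDH and POLR2A; bidirectional fit versus DMSO.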

Nuclear factor erythroid 2-related factor 2 (Homo sapiens), sequence (Q16236 whole entry, looked up): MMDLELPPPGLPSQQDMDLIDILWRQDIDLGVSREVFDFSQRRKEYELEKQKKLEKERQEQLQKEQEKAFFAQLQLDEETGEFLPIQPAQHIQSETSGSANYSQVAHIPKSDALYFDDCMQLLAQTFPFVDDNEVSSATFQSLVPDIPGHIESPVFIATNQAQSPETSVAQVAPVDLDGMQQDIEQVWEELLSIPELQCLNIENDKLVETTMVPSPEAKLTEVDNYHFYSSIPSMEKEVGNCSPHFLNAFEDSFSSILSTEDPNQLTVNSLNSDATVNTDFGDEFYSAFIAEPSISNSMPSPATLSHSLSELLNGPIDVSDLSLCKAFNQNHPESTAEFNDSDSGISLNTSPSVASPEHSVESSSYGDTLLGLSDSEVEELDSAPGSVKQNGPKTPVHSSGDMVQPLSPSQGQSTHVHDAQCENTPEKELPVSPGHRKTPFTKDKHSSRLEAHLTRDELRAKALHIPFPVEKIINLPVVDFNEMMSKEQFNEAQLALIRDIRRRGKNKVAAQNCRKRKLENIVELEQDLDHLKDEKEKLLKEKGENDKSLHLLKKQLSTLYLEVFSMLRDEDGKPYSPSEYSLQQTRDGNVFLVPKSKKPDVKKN
Nuclear factor NF-kappa-B p105 subunit (Homo sapiens), sequence (P19838 whole entry, looked up): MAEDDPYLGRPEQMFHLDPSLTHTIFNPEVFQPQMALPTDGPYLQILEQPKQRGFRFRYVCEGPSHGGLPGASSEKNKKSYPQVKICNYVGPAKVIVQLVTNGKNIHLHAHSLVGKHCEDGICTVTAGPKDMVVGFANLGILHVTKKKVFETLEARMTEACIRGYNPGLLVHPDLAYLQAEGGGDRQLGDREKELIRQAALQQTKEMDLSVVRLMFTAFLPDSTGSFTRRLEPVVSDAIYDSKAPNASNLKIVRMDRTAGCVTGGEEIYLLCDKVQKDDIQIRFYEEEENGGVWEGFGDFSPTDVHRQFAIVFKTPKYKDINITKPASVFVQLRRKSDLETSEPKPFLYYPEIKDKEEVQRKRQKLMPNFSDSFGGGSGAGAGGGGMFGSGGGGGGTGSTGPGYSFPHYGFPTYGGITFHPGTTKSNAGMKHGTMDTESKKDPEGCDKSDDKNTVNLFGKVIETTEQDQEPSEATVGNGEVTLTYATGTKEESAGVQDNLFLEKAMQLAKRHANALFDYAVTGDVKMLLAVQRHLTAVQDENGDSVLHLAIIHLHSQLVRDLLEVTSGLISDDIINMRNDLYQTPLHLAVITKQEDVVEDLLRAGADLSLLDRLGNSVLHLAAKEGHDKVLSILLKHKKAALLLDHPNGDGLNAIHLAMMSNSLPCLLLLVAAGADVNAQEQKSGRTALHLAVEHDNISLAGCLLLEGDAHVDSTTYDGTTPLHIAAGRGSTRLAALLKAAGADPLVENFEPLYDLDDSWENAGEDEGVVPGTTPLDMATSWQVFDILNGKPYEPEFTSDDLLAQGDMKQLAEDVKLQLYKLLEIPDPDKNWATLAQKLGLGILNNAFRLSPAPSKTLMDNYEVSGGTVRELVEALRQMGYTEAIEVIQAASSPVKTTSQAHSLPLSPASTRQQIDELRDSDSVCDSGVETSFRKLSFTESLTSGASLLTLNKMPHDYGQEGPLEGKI

As usually defined, the AC50 is the concentration at which the activity in the assay is half-maximal. As to `CC(COc1ccc(Oc2ccccc2)cc1)Oc1ccccn1` (stereo not given), the call in assay [1], in assay [2], in assay [3], in [4], in assay [5] and in [6] was inactive. The compound was classed as inactive in [7], in assay [8], in assay [9], in assay [10], in [11] and in assay [12]. Moreover, the compound was called inactive in [13], in assay [14], in [17] and in assay [18]. The concentration at half-maximal activity (AC50) in assay [15] is 12.1 µM (active); in assay [16], 25.4 µM (active).

Consider `CCOP(=S)(OCC)Oc1cc(C)nc(C(C)C)n1`, for which the AC50 is 19 µM (active) in assay [1] and 50 µM (active) in [12]. In addition, the compound was called inactive in [2], in assay [3], in [4], in assay [5], in assay [6] and in assay [19]. The call in assay [8], in assay [9], in assay [10], in [11], in [20] and in assay [13] was inactive. Also, the outcome in assay [14], in [15], in [16], in assay [17] and in assay [18] was inactive.

Consider `CN(C)C(=O)Nc1cccc(C(F)(F)F)c1`, for which the outcome in assay [1], in assay [2], in [3], in assay [4], in assay [5] and in [6] was inactive. Also, the compound was called inactive in assay [8], in assay [9], in assay [10], in assay [12], in assay [13] and in assay [14]. Also, the call in assay [15], in assay [16] and in assay [17] was inactive. Moreover, the figures for the AC50 in [7], in assay [11] and in assay [18] were 50 µM (active), 82.7 µM (active) and 50 µM (active), respectively.
